Results taken from article PMC12864922, “TDP-43 directly inhibits mRNA accumulation in neurites through modulation of mRNA stability”.
Over roughly 9,900 sequences, “r (bound/input frequency ratio)” has its median near 0.7; the highest 2% begin near 6.5. Shown is part of a subset that was picked to be rich in the highest values.

B1: ENSMUSG00000029636.434|Wasf3 (ssRNA)
RNA: GGGAGUUCUACAGUCCGACGAUCGCUUCGAUAUCCGCAUGCUAGUGGAUUGGUGGGUGAGUGGAUAGGUGAAUGGAUGAUAGGUGGUGGAUGGUUGAGUGGGUGGAUUCAUGAUGGAUGGAUGGAUGGAUGGAUGGAUGGAUGGAUGGAUGAGUGGAUGGAUAAUAGGUUGAUGGGUGGAUAGGUAGAUGAGUGAAUAGAUAGAUAUAGAUCAGUGGGAGGAUUGGAAAGUAGGUGAAUGAAUGGAUGGCAGAUAGAUGGAUCAAUUACAGAUGGAUGGAUGCAUGGAAUAGAUAGGUGGAUGCUCUUGCGGUCGCACUAGUGUGGAAUUCUCGGGUGUCAAGG
B2: ENSMUSG00000029636.431|Wasf3 (ssRNA)
RNA: GGGAGUUCUACAGUCCGACGAUCGCUUCGAUAUCCGCAUGCUAACAUGGAUGAGUGGAUGGGUGGAUUGGUGGGUGAGUGGAUAGGUGAAUGGAUGAUAGGUGGUGGAUGGUUGAGUGGGUGGAUUCAUGAUGGAUGGAUGGAUGGAUGGAUGGAUGGAUGGAUGGAUGAGUGGAUGGAUAAUAGGUUGAUGGGUGGAUAGGUAGAUGAGUGAAUAGAUAGAUAUAGAUCAGUGGGAGGAUUGGAAAGUAGGUGAAUGAAUGGAUGGCAGAUAGAUGGAUCAAUUACAGAUGGAUGGAUGCAUCUCUUGCGGUCGCACUAGUGUGGAAUUCUCGGGUGUCAAGG
B3: ENSMUSG00000029636.425|Wasf3 (ssRNA)
RNA: GGGAGUUCUACAGUCCGACGAUCGCUUCGAUAUCCGCAUGCUAAGGUGGGUAAGUAGCUAGGUGGAUGGGUGGGUGGAUACAUGGAUGAGUGGAUGGGUGGAUUGGUGGGUGAGUGGAUAGGUGAAUGGAUGAUAGGUGGUGGAUGGUUGAGUGGGUGGAUUCAUGAUGGAUGGAUGGAUGGAUGGAUGGAUGGAUGGAUGGAUGAGUGGAUGGAUAAUAGGUUGAUGGGUGGAUAGGUAGAUGAGUGAAUAGAUAGAUAUAGAUCAGUGGGAGGAUUGGAAAGUAGGUGAAUGAAUGGAUGGCUCUUGCGGUCGCACUAGUGUGGAAUUCUCGGGUGUCAAGG
B4: ENSMUSG00000029636.422|Wasf3 (ssRNA)
RNA: GGGAGUUCUACAGUCCGACGAUCGCUUCGAUAUCCGCAUGCUAUGAGUGGAUGGGUGGGUUAGGUGGGUAAGUAGCUAGGUGGAUGGGUGGGUGGAUACAUGGAUGAGUGGAUGGGUGGAUUGGUGGGUGAGUGGAUAGGUGAAUGGAUGAUAGGUGGUGGAUGGUUGAGUGGGUGGAUUCAUGAUGGAUGGAUGGAUGGAUGGAUGGAUGGAUGGAUGGAUGAGUGGAUGGAUAAUAGGUUGAUGGGUGGAUAGGUAGAUGAGUGAAUAGAUAGAUAUAGAUCAGUGGGAGGAUUGGAAAGUCUCUUGCGGUCGCACUAGUGUGGAAUUCUCGGGUGUCAAGG
B5: ENSMUSG00000029636.424|Wasf3 (ssRNA)
RNA: GGGAGUUCUACAGUCCGACGAUCGCUUCGAUAUCCGCAUGCUAUGGGUUAGGUGGGUAAGUAGCUAGGUGGAUGGGUGGGUGGAUACAUGGAUGAGUGGAUGGGUGGAUUGGUGGGUGAGUGGAUAGGUGAAUGGAUGAUAGGUGGUGGAUGGUUGAGUGGGUGGAUUCAUGAUGGAUGGAUGGAUGGAUGGAUGGAUGGAUGGAUGGAUGAGUGGAUGGAUAAUAGGUUGAUGGGUGGAUAGGUAGAUGAGUGAAUAGAUAGAUAUAGAUCAGUGGGAGGAUUGGAAAGUAGGUGAAUGAAUCUCUUGCGGUCGCACUAGUGUGGAAUUCUCGGGUGUCAAGG
B6: ENSMUSG00000029636.423|Wasf3 (ssRNA)
RNA: GGGAGUUCUACAGUCCGACGAUCGCUUCGAUAUCCGCAUGCUAGAUGGGUGGGUUAGGUGGGUAAGUAGCUAGGUGGAUGGGUGGGUGGAUACAUGGAUGAGUGGAUGGGUGGAUUGGUGGGUGAGUGGAUAGGUGAAUGGAUGAUAGGUGGUGGAUGGUUGAGUGGGUGGAUUCAUGAUGGAUGGAUGGAUGGAUGGAUGGAUGGAUGGAUGGAUGAGUGGAUGGAUAAUAGGUUGAUGGGUGGAUAGGUAGAUGAGUGAAUAGAUAGAUAUAGAUCAGUGGGAGGAUUGGAAAGUAGGUGACUCUUGCGGUCGCACUAGUGUGGAAUUCUCGGGUGUCAAGG
B7: ENSMUSG00000029636.436|Wasf3 (ssRNA)
RNA: GGGAGUUCUACAGUCCGACGAUCGCUUCGAUAUCCGCAUGCUAGUGAGUGGAUAGGUGAAUGGAUGAUAGGUGGUGGAUGGUUGAGUGGGUGGAUUCAUGAUGGAUGGAUGGAUGGAUGGAUGGAUGGAUGGAUGGAUGAGUGGAUGGAUAAUAGGUUGAUGGGUGGAUAGGUAGAUGAGUGAAUAGAUAGAUAUAGAUCAGUGGGAGGAUUGGAAAGUAGGUGAAUGAAUGGAUGGCAGAUAGAUGGAUCAAUUACAGAUGGAUGGAUGCAUGGAAUAGAUAGGUGGAUGGGUGGUGGCUAGCUCUUGCGGUCGCACUAGUGUGGAAUUCUCGGGUGUCAAGG
B8: ENSMUSG00000029636.433|Wasf3 (ssRNA)
RNA: GGGAGUUCUACAGUCCGACGAUCGCUUCGAUAUCCGCAUGCUAGGAUGGGUGGAUUGGUGGGUGAGUGGAUAGGUGAAUGGAUGAUAGGUGGUGGAUGGUUGAGUGGGUGGAUUCAUGAUGGAUGGAUGGAUGGAUGGAUGGAUGGAUGGAUGGAUGAGUGGAUGGAUAAUAGGUUGAUGGGUGGAUAGGUAGAUGAGUGAAUAGAUAGAUAUAGAUCAGUGGGAGGAUUGGAAAGUAGGUGAAUGAAUGGAUGGCAGAUAGAUGGAUCAAUUACAGAUGGAUGGAUGCAUGGAAUAGAUAGGCUCUUGCGGUCGCACUAGUGUGGAAUUCUCGGGUGUCAAGG
B9: ENSMUSG00000029636.426|Wasf3 (ssRNA)
RNA: GGGAGUUCUACAGUCCGACGAUCGCUUCGAUAUCCGCAUGCUAGUAAGUAGCUAGGUGGAUGGGUGGGUGGAUACAUGGAUGAGUGGAUGGGUGGAUUGGUGGGUGAGUGGAUAGGUGAAUGGAUGAUAGGUGGUGGAUGGUUGAGUGGGUGGAUUCAUGAUGGAUGGAUGGAUGGAUGGAUGGAUGGAUGGAUGGAUGAGUGGAUGGAUAAUAGGUUGAUGGGUGGAUAGGUAGAUGAGUGAAUAGAUAGAUAUAGAUCAGUGGGAGGAUUGGAAAGUAGGUGAAUGAAUGGAUGGCAGAUACUCUUGCGGUCGCACUAGUGUGGAAUUCUCGGGUGUCAAGG

What follows are binders tested against TDP-43 (Homo sapiens, UniProt Q13148 1-414) (assay: RNA Bind-n-Seq with designed 260-mer pool; 25 mM Tris-HCl, 150 mM KCl, 3 mM MgCl2, BSA (printed 500 mg/mL), 20 units/mL SUPERase IN; pH not stated; 500 nM RNA pool, 1 h, 4 C; TDP-43 5, 50, 500 nM; high values mean tight binding). Settings: protein: recombinant; tags: SBP (GST cleaved off with PreScission; pGEX-GST-SBP).
Chain of TDP-43 (Q13148 whole entry): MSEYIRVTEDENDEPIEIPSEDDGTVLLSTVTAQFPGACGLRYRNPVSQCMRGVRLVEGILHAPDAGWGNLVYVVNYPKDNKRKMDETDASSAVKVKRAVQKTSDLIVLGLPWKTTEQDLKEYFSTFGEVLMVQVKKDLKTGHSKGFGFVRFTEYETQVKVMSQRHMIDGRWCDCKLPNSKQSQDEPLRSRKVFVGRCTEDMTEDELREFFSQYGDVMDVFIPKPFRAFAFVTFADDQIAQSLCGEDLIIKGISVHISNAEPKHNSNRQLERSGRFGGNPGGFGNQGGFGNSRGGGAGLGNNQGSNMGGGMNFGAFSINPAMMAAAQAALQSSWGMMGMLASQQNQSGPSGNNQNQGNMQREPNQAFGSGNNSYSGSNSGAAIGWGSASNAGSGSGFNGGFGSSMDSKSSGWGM
Method in brief: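 The incubation lasted 1 h at 4 °C and used 500 nM of an in vitro-transcribed 260-nt 3′ UTR oligo pool with recombinant SBP-tagged TDP-43 at 5, 50 or 500 nM immobilized on streptavidin beads. It took place in 25 mM Tris-HCl, 150 mM KCl, 3 mM MgCl2, BSA and SUPERase IN. Bound RNA was washed, eluted with biotin, converted to cDNA, PCR-amplified and sequenced to give R, each oligo's normalized abundance in the bound sample divided by that in input. Two independent protein batches provided the duplicates.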

Binder | binding signal
B1 | 7.94 R (bound/input frequency ratio)
B2 | 6.71 R (bound/input frequency ratio)
B3 | 3.86 R (bound/input frequency ratio)
B4 | 11.2 R (bound/input frequency ratio)
B5 | 1.66 R (bound/input frequency ratio)
B6 | 4.57 R (bound/input frequency ratio)
B7 | 6.61 R (bound/input frequency ratio)
B8 | 4.32 R (bound/input frequency ratio)
B9 | 3.58 R (bound/input frequency ratio)
